In PubChem BioAssay (NCATS):
Values without a mark were called inactive. How the calls were made is not given here.

system: HIV-1 nucleocapsid protein NCp7 (binding to TG oligonucleotide); assay: HIV Nucleocapsid (AID 346); conditions: HIV-1 NC / fluorescein-TGTGTGTG probe, fluorescence polarization;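 further: potency is for inhibitors that block NC binding and lower polarization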
Outline: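 Reagents dispensed (10 nM TG4xF, 100 nM HIV-1 NC), plates spun, compounds pin-transferred, then incubated 1 hr at room temperature before FP imaging. Buffer: Hepes pH 7.5, 250mM NaCl, 1uM ZnCl2, 100 uM TCEP, 5 mM 2-mercaptoethanol.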
Potency means the concentration at half of the fitted maximal effect.

Row | SMILES | Potency [µM]
1 | Cc1cccc(CNc2ccnc(-c3ccoc3)n2)c1 | > 20
2 | O=C(c1cccc(F)c1)N1CCC2(CC1)CCN(c1ncccn1)CC2 | > 20
3 | COc1ccc(-n2c(=O)c(-c3cccs3)nc3cnc(Nc4cccc(OC)c4)nc32)cc1 | > 20
4 | Cc1nc2cnc(N(C)C)nc2n(C)c1=O | > 20
5 | CS(=O)(=O)N1CCC2(CCCN(Cc3ccc(C#N)cc3)C2)CC1 | > 20
6 | c1ccc2c(Nc3ccncc3)nc(-c3ccc4c(c3)OCO4)nc2c1 | > 20
7 | COc1ccc(NC(=O)N2CC[C@@]3(CCCN(C(=O)c4cc(C(F)(F)F)cc(C(F)(F)F)c4)C3)C2)cc1 | > 20
8 | c1ccc(Nc2ncncc2-c2ccc3c(c2)OCO3)cc1 | > 20
9 | O=c1c(-c2ccc(F)c(F)c2)nc2cncnc2n1-c1ccccc1 | > 20
10 | CC(=O)N1CCC[C@@]2(CCN(Cc3ccc(C#N)cc3)C2)C1 | > 20
11 | COCCn1c(=O)c(-c2ccc(Cl)cc2)nc2cnc(N3CCOCC3)nc21 | > 20
12 | COc1ccccc1CNc1nc(-c2ccccc2OC)nc2ccccc12 | > 20
13 | Cc1ccccc1-c1cncnc1NCc1ccccc1 | > 20
14 | COc1ccc2[nH]cc(CCNc3nc(-c4ccc(C(=O)N(C)C)cc4)nc4ccccc34)c2c1 | > 20
15 | O=C(Oc1ccccc1)N1CCC2(CC1)CN(c1ccccc1)C2 | > 20
16 | COCC(=O)N1CCC2(CC1)CN(C(=O)Nc1ccc(OC)cc1)C2 | > 20
17 | N#Cc1cccc(-c2cc(NCc3cccnc3)ncn2)c1 | > 20
18 | COc1ccc(-n2c(=O)c(-c3ccc(F)cc3)nc3cnc(N4CCNCC4)nc32)cc1 | > 20
19 | COc1cccc(Nc2ncc3ncc(=O)n(Cc4cccs4)c3n2)c1 | > 20
20 | O=C(c1ccncc1)N1CCC2(CCN(Cc3ccccc3)CC2)CC1 | > 20

Row | SMILES | Potency [µM]
21 | O=C(c1ccncc1)N1CCC2(CC1)CN(c1ccccc1)C2 | > 20
22 | FC(F)(F)c1ccccc1-c1nc(N2CCNCC2)c2ccccc2n1 | > 20
23 | COc1ccc(-c2nc3cnc(N4CCNCC4)nc3n(Cc3cccs3)c2=O)cc1 | > 20
24 | CCNc1ncc2ncc(=O)n(C)c2n1 | > 20
25 | Cn1c(=O)c(-c2cccs2)nc2cncnc21 | > 20
26 | Fc1ccc(Nc2ncnc3ccc(-c4ccoc4)cc23)cc1 | > 20
27 | Cc1nc2cnc(N3CCOCC3)nc2n(C)c1=O | > 20
28 | COc1ccc(CNc2ccnc(-c3ccccc3Cl)n2)c(OC)c1 | > 20
29 | CN(C)c1ncc2nc(CCc3ccccc3)c(=O)n(Cc3ccc(F)cc3)c2n1 | > 20
30 | O=C(O)C1CCN(c2ncnc3ccc(-c4ccccc4C(F)(F)F)cc23)CC1 | > 20
31 | COc1ccc(-n2c(=O)c(-c3ccc(Cl)cc3)nc3cnc(N4CCNCC4)nc32)cc1 | > 20
32 | COc1ccc(NC(=O)N2CC[C@@]3(CCCN(S(C)(=O)=O)C3)C2)cc1 | > 20
33 | O=c1c(-c2ccccc2)nc2cnc(Oc3ccccc3)nc2n1C[C@H]1CCCO1 | > 20
34 | COc1ccccc1CN1CCCC2(CCN(S(=O)(=O)c3ccccc3)CC2)C1 | > 20
35 | CN(C)C(=O)c1ccc(-c2cc(NCc3cccs3)ncn2)cc1 | > 20
36 | CC(=O)N1CCC2(CCCN(c3ccccc3)C2)CC1 | > 20
37 | Cc1ccccc1-c1cncnc1NCCN1CCOCC1 | > 20
38 | CS(=O)(=O)N1CCC2(CCCN(Cc3ccccc3)C2)CC1 | > 20
39 | O=S(=O)(c1ccccc1)N1CCC2(CCCN(C(c3ccccc3)c3ccccc3)C2)CC1 | > 20
40 | O=c1c(-c2ccccc2)nc2cnc(Oc3ccccc3)nc2n1Cc1cccs1 | > 20
